Among the data in PubChem BioAssay (NCI) are growth values, retold here.

About 83,000 compounds went through this panel and 20% of them were active in at least one assay; those are over-represented in the sample as a whole.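 The test compound was applied at a single concentration to cells in 96-well plates for 48 hours, and percent growth was recorded.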 Values without a mark were called inactive. Calls of active or inactive are those of the source. How the source made its calls: active means growth percent below 10; inactive means the rest.

Common to all, as to assay: NCI-60 one-dose screen, 48 h (100 = growth as untreated, 0 = no growth, -100 = all killed)
Conditions in all cases: 10 µM unless noted

The subject of experiment [1] is DU-145 prostate.
Experiment [2] relates to K-562 leukemia.
In experiment [3] the test system is MALME-3M melanoma.
Experiment [4] has as its system MDA-MB-231 breast.
The subject of experiment [5] is RXF 393 renal.
Experiment [6] has as its system SF-268 CNS.
For experiment [7], the system named is SF-295 CNS.
Experiment [8] concerns SF-539 CNS.
Experiment [9] relates to UACC-257 melanoma.
In experiment [10] the test system is M14 melanoma.

Consider `c1cc(C2=N[C@@H]3c4ccccc4C[C@@H]3O2)nc(C2=N[C@@H]3c4ccccc4C[C@@H]3O2)c1`, for which the growth is 104% in experiment [1]; 102% in experiment [2]; 103% in experiment [3]; 105% in experiment [4]; 105% in experiment [5]; 97.1% in [6]. Moreover, the growth is 86.9% in experiment [7], 97% in experiment [8], 107% in experiment [9] and 99.4% in experiment [10].

As for `N#Cc1c(-c2ccccc2)cc(-c2ccccc2)n(CC(=O)NO)c1=O`, the growth was 61% in [1]; 6.26% (active) in [2]; 66% in experiment [3]; 42.8% in experiment [4]; 27.9% in experiment [5]; 52.5% in experiment [6]. Besides, the growth in [7] was 63.5%; in experiment [8] it was 63.9%; in [9] it was 67.5%; in experiment [10], 64.8%.

For the compound `Cc1ccc(C(=O)C2=Cc3cc4ccccc4n3Cc3cnnn32)cc1`, the growth in experiment [1] was 113%; in [2], 75.1%; in [3], 116%; in [4] it was 95.5%; in [5] it was 95.3%; in experiment [6] it was 101%. Further, the growth in experiment [7] is 114%; in [8], 111%; in experiment [9], 98.8%; in experiment [10], 115%.

`Cc1ccc(S(=O)(=O)Nc2c(Br)cc(Br)cc2C(N)=O)cc1`: the growth in experiment [1] was 113%; in experiment [2], 119%; in experiment [3], 87.4%; in experiment [4] it was 103%; in [5], 93.1%; in [6] it was 109%. In addition, the growth in experiment [7] is 97.3%; in experiment [8], 101%; in experiment [9], 107%; in [10], 94.5%.

As to `COc1ccc(-c2ccc(-c3ccc(C(=N)N)cn3)s2)cc1OC`, the growth in experiment [1] is 97.5%; in experiment [2], 41.8%; in experiment [3], 94.9%; in experiment [4], 89%; in experiment [5] it was 121%; in [6], 101%. Also, the growth is 99.1% in [7], 83.4% in experiment [8], 114% in [9] and 97.4% in experiment [10].

With `CC(C)CSc1nc(NN)c(C#N)c(-c2ccccc2)n1`, the growth in experiment [1] is 103%; in experiment [2], 94.5%; in experiment [3], 118%; in experiment [4] it was 107%; in [5] it was 90.1%; in experiment [6], 84.6%. For the same compound, the growth in experiment [7] was 88.1%; in experiment [8], 94.5%; in experiment [9] it was 110%; in experiment [10], 107%.

On to `CC1(c2ccc(Cl)cc2)OC(=O)CC(=O)O1`, for which the growth in [1] is 108%; in experiment [2] it was 113%; in [3], 89%; in experiment [4], 98.2%; in experiment [5], 113%; in experiment [6] it was 100%. In addition, the growth in experiment [7] is 120%; in experiment [8], 102%; in experiment [9], 109%; in [10] it was 101%.

As for `COc1ccc(-c2c(-c3cc(OC)c4c(c3)OCO4)noc2N)cc1`, the growth in experiment [1] was -7.24% (active); in [2], 8.5% (active); in experiment [3], 54.4%; in experiment [4], -3.97% (active); in [5], 8.2% (active); in [6] it was 16.6%. The growth in [7] is 2.31% (active); in experiment [8], 0.998% (active); in experiment [9], 74.6%; in experiment [10] it was 12%.

Consider `CC(=O)OC[C@]12CC[C@H]3[C@@H](C[C@H]4O[C@]45CC=CC(=O)[C@]35C)[C@]1(O)CC[C@@]2(O)[C@@](C)(O)C1CC(C)=C(C)C(=O)O1` (stereo not given in full), for which the growth in experiment [1] is 7.44% (active); in experiment [2], 5.58% (active); in experiment [3], -58.4% (active); in [4], -14.7% (active); in experiment [5] it was -62.8% (active); in experiment [6], -49.5% (active). In addition, the growth in [7] was -11.9% (active); in experiment [8], -42.7% (active); in [9], 13.7%; in experiment [10] it was 2.6% (active).

As to `COc1ccc(C2CC(c3ccc(OC)cc3OC)=NN2c2ccc(S(N)(=O)=O)cc2)cc1` (stereo not given), the growth in experiment [1] is 115%; in experiment [2] it was 58.3%; in [3], 123%; in experiment [4], 110%; in experiment [5], 82.4%; in experiment [6], 161%. For the same compound, the growth was 88.5% in [7], 103% in [8], 77.3% in [9] and 96.2% in [10].

`Cc1cc(C2=NNC(=O)Cc3cc4c(cc32)OCCO4)cc(C)c1N`: the growth in experiment [1] was 19.3%; in [2] it was 25.5%; in experiment [3], 32.3%; in experiment [4], 67.5%; in experiment [5], 37.7%; in [6], 44.6%. The growth in [7] was 17.1%; in experiment [8], 19.4%; in experiment [9] it was 60.1%; in experiment [10], 13.4%.
